Consider one compound from PubChem BioAssay AID651871 (Sanford-Burnham Center for Chemical Genomics, 2012).

For this assay, the system named is HL-1. Nature of the assay: cardiomyocyte survival under oxidative or metabolic stress – cell-based, panel, H9c2 and HL-1, ATP luminescence, set 2, SAR follow-up (AID 651871).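 Further: cells exposed to stressor for 2 h before ATP readout; reference of the scale not given here.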 As to conditions: H9c2/HL-1 cardiomyocytes, 2-deoxyglucose stress, with 2-deoxyglucose, run 5, at 19.8 µM (top of the series).

With `COc1ccc2c(c1OC)C(=O)N1c3ccccc3C(=O)N(Cc3cccc(Cl)c3Cl)C21` (stereo unspecified), the activity (protection/inhibition) turned out to be 51.6%.
